# About 83,000 compounds went through this panel and 20% of them were active in at least one assay; those are over-represented in the sample as a whole.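 Single-dose data. Exposure time 48 hours. Values below 10 considered active.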 A number with no mark means an inactive call. The source made the active and inactive calls.
# Key:
# Assay in all cases: NCI-60 one-dose screen, 48 h (100 = growth as untreated, 0 = no growth, -100 = all killed)
# Settings in all cases: 10 µM unless noted
# NCI-H23 lung = test system: NCI-H23 lung
# NCI-H226 lung = test system: NCI-H226 lung
# NCI-H322M lung = test system: NCI-H322M lung
# HOP-62 NSCLC = test system: HOP-62 NSCLC
# NCI-H460 lung = test system: NCI-H460 lung
# HOP-92 NSCLC = test system: HOP-92 NSCLC
# NCI-H522 lung = test system: NCI-H522 lung
# A549/ATCC NSCLC = test system: A549/ATCC NSCLC
# 786-0 renal = test system: 786-0 renal
# COLO 205 colon = test system: COLO 205 colon
# DU-145 prostate = test system: DU-145 prostate
# K-562 leukemia = test system: K-562 leukemia
# MALME-3M melanoma = test system: MALME-3M melanoma
# MDA-MB-231 breast = test system: MDA-MB-231 breast
# RXF 393 renal = test system: RXF 393 renal
# SF-268 CNS = test system: SF-268 CNS
# SF-295 CNS = test system: SF-295 CNS
# SF-539 CNS = test system: SF-539 CNS
# UACC-257 melanoma = test system: UACC-257 melanoma
# M14 melanoma = test system: M14 melanoma
Compound,growth (NCI-H23 lung),growth (NCI-H226 lung),growth (NCI-H322M lung),growth (HOP-62 NSCLC),growth (NCI-H460 lung),growth (HOP-92 NSCLC),growth (NCI-H522 lung),growth (A549/ATCC NSCLC),growth (786-0 renal),growth (COLO 205 colon),growth (DU-145 prostate),growth (K-562 leukemia),growth (MALME-3M melanoma),growth (MDA-MB-231 breast),growth (RXF 393 renal),growth (SF-268 CNS),growth (SF-295 CNS),growth (SF-539 CNS),growth (UACC-257 melanoma),growth (M14 melanoma)
N#Cc1c(Nc2cccc(Cl)c2)sc(C(=O)c2cc3cc(Cl)ccc3o2)c1N,77%,94%,113%,107%,46.7%,8.1% (active),34.8%,94.1%,96.9%,89%,30.6%,51.9%,101%,75.6%,105%,67.7%,123%,84%,102%,105%
Cc1cc(Cl)ccc1NS(=O)(=O)c1ccc(-c2cnc(C3CC3)o2)cc1,31.1%,27.7%,50.7%,48.5%,12.2%,58.3%,13.5%,28.4%,28.6%,-11% (active),21%,9.89% (active),68%,26.2%,16.2%,47%,16.9%,-19.1% (active),69.4%,10.2%
COc1ccc(/C=C2\Oc3cc(OCCN4CCC(Cc5ccccc5)CC4)ccc3C2=O)cc1OC,68.6%,69.6%,96.2%,78.6%,66.5%,47.7%,78.2%,86.7%,78.4%,19.1%,82.5%,7.36% (active),52.7%,53.5%,48%,79.8%,82.6%,83%,73.3%,30.2%
NCCCNc1nc2ccccc2c2c(=O)c3cc(OC(F)(F)F)ccc3sc12,48.3%,85.7%,49.1%,51.6%,-76.6% (active),17.3%,-14.4% (active),-43.3% (active),57.5%,-52.7% (active),-10.7% (active),-34.7% (active),80.9%,-43.2% (active),60.7%,51%,33.4%,-72% (active),104%,-26.4% (active)
O=C(Nn1c(NCC(=O)N2c3ccccc3Sc3ccccc32)nnc1-c1ccc(O)cc1)c1ccccc1,94.4%,104%,104%,99.5%,105%,91.2%,93.1%,106%,92.4%,112%,113%,118%,95.5%,95.3%,122%,105%,105%,105%,104%,92.8%
Nc1ccc(Sc2ccc([N+](=O)[O-])c3nonc23)cc1,95.8%,96.5%,101%,92.2%,96.7%,103%,2.03% (active),89.8%,93.5%,40.6%,97.3%,26.7%,57%,92.4%,104%,98%,96.9%,91.9%,86.9%,88.7%
COc1cc(/C=N/NC(=O)c2ccc(C)nc2)cc(OC)c1OC,102%,85.1%,90.5%,105%,103%,90.5%,91.7%,90.9%,34%,108%,114%,52.2%,97.3%,107%,90%,104%,97.4%,97.6%,74.3%,108%
COc1cc(C(=O)/C=C/c2ccc(OCCCCCC[P+](c3ccccc3)(c3ccccc3)c3ccccc3)cc2)cc(OC)c1OC,-63% (active),-29.2% (active),-23.1% (active),-62.2% (active),-73.6% (active),-26.2% (active),-70.4% (active),-1.89% (active),-92.4% (active),-95.3% (active),-1.64% (active),0.54% (active),-37.9% (active),-15.1% (active),-47.3% (active),-6.6% (active),-23.4% (active),-86.2% (active),-21.4% (active),-55.8% (active)
CCCCOc1nc2ccc(OC)cc2cc1-c1cc(-c2ccc(Cl)cc2)nc(-c2ccc(Cl)cc2)c1,102%,103%,99.7%,110%,107%,97.6%,98.7%,99.3%,112%,112%,114%,106%,100%,93.5%,101%,99.8%,98.1%,98.3%,99.6%,111%
COc1ccc(C2C(C#N)=C(N)Oc3c2sc2c(C)cccc32)cc1 (stereo not given),18.2%,13.5%,48.2%,40.8%,7.35% (active),80%,21.5%,28.4%,27.8%,0.625% (active),22.4%,6.98% (active),62.5%,16.6%,-11.7% (active),49.6%,3.47% (active),-16.8% (active),72.1%,8.58% (active)
Cc1nc2ccccc2c(/C=C/c2ccccc2)c1C(=O)/C=C/c1ccc(C(F)(F)F)cc1,-33.6% (active),-42.2% (active),2.79% (active),-21.9% (active),-71.6% (active),-64.8% (active),-1.91% (active),75.3%,-76.4% (active),-25.7% (active),-88.7% (active),1.82% (active),-61.4% (active),-43.7% (active),-81.7% (active),-6.77% (active),-74.2% (active),-84.9% (active),-21.9% (active),-31.3% (active)
Clc1ccc(C(/C=C/c2sc(Cl)nc2Cl)=N/Nc2cc(Cl)cc(Cl)c2)cc1,92.2%,90.1%,99.9%,99.1%,103%,93%,90.8%,103%,106%,118%,112%,94.6%,103%,103%,110%,99.4%,104%,106%,99.1%,107%
O=C(COc1ccc(/C=C2\Cc3ccc(Cl)cc3C2=O)cc1)Nc1nc2ccccc2s1,95.5%,101%,134%,98.2%,103%,97%,96.7%,99.5%,103%,116%,115%,86.4%,132%,96%,88.4%,112%,108%,98.9%,105%,103%
COc1ccc([C@H]2c3cc(OC)c(OC)cc3C=C(C=O)C2CO)cc1OC (stereo not given in full),62.8%,80.8%,97.8%,62.1%,69.8%,36.8%,32.1%,80.6%,45.7%,45%,61.9%,20.1%,68.2%,70.2%,-9.23% (active),60.5%,12.7%,38%,39.7%,35.7%
CC(C)n1cnc2c(Nc3cccc(Cl)c3)nc(N[C@H]3CCCC[C@@H]3N)nc21,61.7%,68.6%,66.4%,42.8%,45.7%,26.8%,38.7%,55.7%,45.7%,26.4%,49.7%,35.5%,45.5%,32.6%,53.2%,46.5%,76.3%,71.3%,64.1%,40.9%
C[C@H](C(=O)Nc1ccc(S(N)(=O)=O)cc1)S(=O)(=O)c1ccccc1,94.3%,98%,108%,87.6%,108%,94%,90.7%,102%,101%,107%,108%,106%,101%,114%,88.1%,102%,94.6%,102%,103%,104%

# Reference: PubChem BioAssay (NCI)
